Results published in PubChem BioAssay (EPA / NIEHS).
Values joined by “and” are separate entries in the source; they are usually repeats but may differ in a detail not shown here. Equal entries are not always repeated. A structure can be active in one record and inactive in another. Active and inactive are the calls of the source. The calls were made as follows: active = hit-call score of the fitted dose curve at least 0.9, where 1 is the maximum; inactive = score below 0.9.

Experiments:
[1] = APR_HepG2_StressKinase_1hr: Apredica 1-hour HepG2 Assay for Stress Kinase (AID 2282906); settings: HepG2 stress kinase (phospho-c-Jun) imaging, actives raise or lower the signal
How it was run: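 High-content imaging of phospho-c-Jun immunostaining (with Hoechst nuclear identification) after a 1 h exposure of HepG2 cells to 10 concentrations from 0.39 to 200 uM, final DMSO 0.5%. Fitted bidirectionally against DMSO.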

[2] = APR_HepG2_NuclearSize_24hr: Apredica 24-hour HepG2 Assay for Nuclear Size (AID 2282907); settings: high-content imaging, actives raise or lower the signal
How it was run: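 Nuclear size from Hoechst 33342-stained, formaldehyde-fixed HepG2 nuclei imaged by high-content microscopy, after 24 h dosing at ten concentrations from 0.39 to 200 uM in 0.5% DMSO; gain or loss relative to DMSO baseline.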

[3] = APR_HepG2_CellLoss_24hr: Apredica 24-hour HepG2 Assay for Cell Loss (AID 2282908); settings: high-content imaging;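 as to AC50: fit in both directions so a hit may be cell loss or gain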
How it was run: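 Nuclei stained with Hoechst 33342 after formaldehyde fixation (3.7%) were imaged at 20x to count cells. Exposure lasted 24 hr, at ten concentrations from 0.39 to 200 uM in duplicate, with 0.5% v/v DMSO. Fit bidirectional, relative to DMSO.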

[4] = APR_HepG2_MicrotubuleCSK_24hr: Apredica 24-hour HepG2 Assay for Microtubule CSK Stabilty (AID 2282909); settings: HepG2 microtubule cytoskeleton imaging, actives raise or lower the signal
How it was run: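 Fixed HepG2 cells were stained for alpha-tubulin and imaged after 24 hr exposure to ten concentrations spanning 0.39–200 uM in 0.5% DMSO. Signal change was fitted in both directions relative to DMSO; taxol was the positive control.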

[5] = APR_HepG2_MitoticArrest_24hr: Apredica 24-hour HepG2 Assay for Mitotic Arrest (AID 2282910); settings: high-content imaging, actives raise or lower the signal
How it was run: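 Treatment lasted 24 hr in the human HepG2 line at 0.39–200 uM, solvent held at 0.5% DMSO. Fixed cells were stained with Hoechst 33342 and anti-phospho-histone H3, imaged at 20x, and analysed by gain- or loss-of-signal fitting against DMSO.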

[6] = APR_HepG2_MitoMembPot_24hr: Apredica 24-hour HepG2 Assay for Mitochondrial Membrane Potential (AID 2282911); settings: imaging, actives raise or lower the signal
How it was run: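 Cells are dosed for 24 hr across 0.39 to 200 uM with solvent held at 0.5% DMSO. They are then stained with 250 nM MitoTracker Red CMXRos for 30 min, fixed in 3.7% formaldehyde and imaged.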

[7] = APR_HepG2_MitoMass_24hr: Apredica 24-hour HepG2 Assay for Mitochondrial Mass (AID 2282912); settings: high-content imaging, actives raise or lower the signal
How it was run: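 Endpoint is MitoTracker Red CMXRos (250 nM, 30 min, pre-fixation) intensity from 20x high-content imaging, nuclei located by Hoechst. Human HepG2 cells received ten concentrations from 0.39 to 200 uM in 0.5% DMSO for 24 hr, duplicate wells. Bidirectional fit relative to DMSO.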

[8] = APR_HepG2_CellCycleArrest_72hr: Apredica 72-hour HepG2 Assay for Cell Cycle Arrest (AID 2282914); settings: high-content imaging, actives raise or lower the signal
How it was run: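 Read-out is Hoechst-stained nuclear DNA content measured by automated fluorescence imaging (20x, six images per well), fitted in both directions relative to DMSO. Human HepG2 liver cells received 0.39–200 uM compound for 72 hr at 0.5% v/v DMSO.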

[9] = APR_HepG2_CellLoss_72hr: Apredica 72-hour HepG2 Assay for Cell Loss (AID 2282915); settings: high-content imaging
How it was run: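 HepG2 cells were exposed for 72 hr to compounds at 0.39–200 uM (ten concentrations, duplicate) in 0.5% v/v final DMSO. Nuclei were stained with Hoechst 33342 after 3.7% formaldehyde fixation, imaged at 20x, and counted; fits bidirectional versus DMSO.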

[10] = APR_HepG2_P-H2AX_72hr: Apredica 72-hour HepG2 Assay for H2AX Phosphorylation (AID 2282916); settings: imaging, actives raise or lower the signal;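 also: phospho-histone H2A.x immunostain intensity per cell marking DNA damage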
How it was run: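 Phospho-histone H2A.x immunofluorescence, multiplexed with Hoechst and c-Jun, quantified by high-content imaging. Compounds applied to HepG2 for 72 h across ten concentrations (0.39–200 uM, 0.5% DMSO), in duplicate; DMSO baseline.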

[11] = APR_HepG2_MitoMembPot_72hr: Apredica 72-hour HepG2 Assay for Mitochondrial Membrane Potential (AID 2282917); settings: imaging, actives raise or lower the signal
How it was run: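 HepG2 cells exposed 72 h to compounds at 0.39–200 uM (0.5% v/v DMSO, duplicates); MitoTracker Red CMXRos 250 nM loaded 30 min before 3.7% formaldehyde fixation, imaged by HCS fluorescence. Bidirectional fit versus DMSO.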

[12] = APR_HepG2_MitoticArrest_72hr: Apredica 72-hour HepG2 Assay for Mitotic Arrest (AID 2282918); settings: high-content imaging, actives raise or lower the signal
How it was run: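 Read-out is phospho-histone H3 immunofluorescence with Hoechst nuclear segmentation, imaged at 20x. Human HepG2 liver cells received ten concentrations (0.39–200 uM, final DMSO 0.5% v/v) for 72 hr before fixation. Gain or loss of signal was fitted relative to DMSO.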

[13] = APR_HepG2_MicrotubuleCSK_72hr: Apredica 72-hour HepG2 Assay for Microtubule CSK Stabilty (AID 2282919); settings: HepG2 microtubule cytoskeleton, high-content imaging, actives raise or lower the signal
How it was run: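 Ten-point dosing (0.39–200 uM, 0.5% DMSO) of HepG2 for 72 hr, with taxol as the cytoskeletal positive control. The cells were formaldehyde-fixed and then stained with alpha-tubulin/Cy5 and Hoechst. Imaging at 20x used a −2 um Z offset for tubulin.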

[14] = APR_HepG2_StressKinase_72hr: Apredica 72-hour HepG2 Assay for Stress Kinase (AID 2282921); settings: HepG2 stress kinase (phospho-c-Jun) imaging, actives raise or lower the signal
How it was run: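 Stress kinase signal is phospho-c-Jun immunofluorescence (1:500 primary, Cy3 secondary) in fixed, permeabilized human HepG2 cells imaged at 20x. Exposure lasted 72 hr over ten concentrations from 0.39 to 200 uM, 0.5% DMSO, in duplicate. Bidirectional fit versus DMSO.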

[15] = APR_HepG2_StressKinase_24hr: Apredica 24-hour HepG2 Assay for Stress Kinase (AID 2282922); settings: HepG2 stress kinase (phospho-c-Jun) imaging, actives raise or lower the signal
How it was run: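 After 24 hr compound treatment (up to 200 uM, final DMSO 0.5% v/v), HepG2 cells are fixed and multiplex-labeled; phospho-c-Jun intensity is captured by high-content fluorescence imaging and analyzed relative to DMSO.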

[16] = APR_HepG2_p53Act_72hr: Apredica 72-hour HepG2 Assay for p53 Activation (AID 2282923); settings: high-content imaging, actives raise or lower the signal;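 also: average cellular p53 protein immunofluorescence intensity in HepG2 cells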
How it was run: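 After 72 h with compound (ten points, 0.39 to 200 uM, final DMSO 0.5% v/v), fixed HepG2 cells were labelled with sheep anti-p53 and Hoechst 33342 and imaged; gain or loss versus DMSO scored.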

[17] = APR_HepG2_MitoMass_72hr: Apredica 72-hour HepG2 Assay for Mitochondrial Mass (AID 2282924); settings: high-content imaging, actives raise or lower the signal;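 also: MitoTracker Red CMXRos stain intensity per cell imaged as mitochondrial mass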
How it was run: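 Steps: treat HepG2 72 hr (0.39–200 uM, duplicate wells); load MitoTracker Red CMXRos, 250 nM, 30 min; fix with 3.7% formaldehyde, permeabilise with 0.5% Triton X-100; capture images, nuclei via Hoechst 33342; fit bidirectionally against DMSO.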

[18] = APR_HepG2_NuclearSize_72hr: Apredica 72-hour HepG2 Assay for Nuclear Size (AID 2282925); settings: high-content imaging, actives raise or lower the signal
How it was run: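 Compounds (0.39–200 uM, final DMSO 0.5%) were applied to HepG2 for 72 hr. Cells were then formaldehyde-fixed, permeabilized and labelled with Hoechst 33342. Nuclear diameter was quantified from six images per well.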

Measured: AC50

CC(C)(c1ccc(O)cc1)c1ccc(O)cc1
inactive: [1] | [2] | [3] | [4] | [5] | [6] | [7] | [8] | [10] | [11] | [12] | [13] | [14] | [15] | [16] | [17] | [18]
active: [3] 106 µM and 107 µM and 100 µM | [4] 103 µM | [6] 12.7 µM and 30.5 µM and 101 µM | [7] 109 µM and 122 µM | [9] 109 µM [middle of 4 runs] | [10] 114 µM and 105 µM | [11] 101 µM and 81.5 µM and 107 µM | [14] 102 µM | [17] 122 µM
